From the supplement of paper PMC6609913 come the findings set out here.

The assay has as its system V-C8 (BRCA2-deficient hamster cells). Briefly: normalised cell viability (fraction of plate median); higher = more viable cells (less toxic). As to conditions: 5 µM. The essentials:
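Library drugs, held as 10 mM stocks in DMSO, were diluted to 5 μM in 100 μl medium and added to 96-well plates of V-C8 hamster cells, either lacking BRCA2 or with BRCA2 restored, 24 h after seeding. Plates ran for 3 days (screen 1) or 6 days (screen 2), alongside solvent-only wells. Viability came from a resazurin readout, median-plate normalised, as the mean of triplicate wells.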

Structures can show the parent of a compound that is named as a salt. ± gives the standard deviation of the averaged measurements. Over roughly 1,300 compounds, “normalised cell viability” has its median near 1; the lowest 2% begin near 0.14. The sample as a whole holds a higher share of the lowest values than the screen did.

On to `Nc1ccc(S(=O)(=O)Nc2ccnn2-c2ccccc2)cc1` [Sulfaphenazole], for which the normalised cell viability by setting is: (treatment time: 3 days) 1.01 ± 0.011; (treatment time: 6 days) 1.03 ± 0.031.

As to `COc1ccccc1OCC(O)CN1CCN(CC(=O)Nc2c(C)cccc2C)CC1` (stereo unspecified) [Ranolazine], the normalised cell viability by setting is: (treatment time: 3 days) 1.04 ± 0.054; (treatment time: 6 days) 0.967 ± 0.086.

Turning to `N#CC(c1ccc(Cl)cc1)c1c(Cl)cc(-n2ncc(=O)[nH]c2=O)cc1Cl` (stereo unspecified) [Diclazuril], the normalised cell viability came to 0.905 ± 0.068 (treatment time: 3 days) and 0.875 ± 0.068 (treatment time: 6 days).

In the case of `C#CCN(C)CCCOc1ccc(Cl)cc1Cl` [Clorgyline hydrochloride], the normalised cell viability by setting is: (treatment time: 3 days) 1.11 ± 0.063; (treatment time: 6 days) 1.019 ± 0.0054.

Take `NS(=O)(=O)Cc1noc2ccccc12` [Zonisamide]: the normalised cell viability stood at 1.01 ± 0.036 (treatment time: 3 days) and 1.03 ± 0.065 (treatment time: 6 days).

As for `COc1ccc2c(c1)C(=O)N(CCc1ccc(S(=O)(=O)NC(=O)NC3CCCCC3)cc1)C(=O)C2(C)C` [Gliquidone], the normalised cell viability runs as follows: (treatment time: 3 days) 1.05 ± 0.077; (treatment time: 6 days) 1.08 ± 0.049.

`CN1CCCN=C1/C=C/c1cccs1` [Pyrantel tartrate]: the normalised cell viability by setting is: (treatment time: 3 days) 1.06 ± 0.019; (treatment time: 6 days) 1.02 ± 0.079.

As for `CC(C)(C)NC[C@H](O)COc1nsnc1N1CCOCC1` [Timolol maleate salt], the normalised cell viability (treatment time: 3 days) is 1.01 ± 0.022 and the normalised cell viability (treatment time: 6 days) worked out at 1.07 ± 0.065.

With `CCN(CC)C(=O)Nc1ccc(OCC(O)CNC(C)(C)C)c(C(C)=O)c1` (stereo unspecified) [Celiprolol HCl], the normalised cell viability (treatment time: 3 days) turned out to be 1.13 ± 0.12 and the normalised cell viability (treatment time: 6 days) was determined as 0.988 ± 0.031.

Take `C[C@H](O)C(=O)Nc1c(I)c(C(=O)NC(CO)CO)c(I)c(C(=O)NC(CO)CO)c1I` [Iopamidol]: the normalised cell viability (treatment time: 3 days) came out at 0.952 ± 0.093 and the normalised cell viability (treatment time: 6 days) worked out at 1.09 ± 0.06.

Consider `Clc1ccc(CSC(Cn2ccnc2)c2ccc(Cl)cc2Cl)cc1` (stereo unspecified) [Sulconazole nitrate], for which the normalised cell viability amounted to 0.983 ± 0.067 (treatment time: 3 days) and 0.829 ± 0.043 (treatment time: 6 days).

In turn, `CCOC(=O)Nc1ccc2c(c1)N(C(=O)CCN1CCOCC1)c1ccccc1S2` [Moricizine hydrochloride] displayed a normalised cell viability (treatment time: 3 days) of 1.1 ± 0.13 and a normalised cell viability (treatment time: 6 days) of 1.13 ± 0.083.

As for `C=CC1=C(C(=O)O)N2C(=O)[C@@H](NC(=O)/C(=N\O)c3csc(N)n3)[C@H]2SC1` [Cefdinir], the normalised cell viability is, setting by setting: (treatment time: 3 days) 1.016 ± 0.0043; (treatment time: 6 days) 1.01 ± 0.06.

Molecule `Cc1c(C)c2c(c(C)c1O)CCC(C)(COc1ccc(CC3SC(=O)NC3=O)cc1)O2` (stereo unspecified) [Troglitazone] came in with a normalised cell viability (treatment time: 3 days) of 0.68 ± 0.04 and a normalised cell viability (treatment time: 6 days) of 0.588 ± 0.04.

Take `C=C(CC)C(=O)c1ccc(OCC(=O)O)c(Cl)c1Cl` [Ethacrynic acid]: the normalised cell viability runs as follows: (treatment time: 3 days) 1.08 ± 0.038; (treatment time: 6 days) 1.01 ± 0.048.

For `COc1cc2c(cc1OC)C(=O)C(CC1CCN(Cc3ccccc3)CC1)C2` (stereo unspecified) [Donepezil hydrochloride], the normalised cell viability runs as follows: (treatment time: 3 days) 0.957 ± 0.087; (treatment time: 6 days) 0.983 ± 0.011.

Take `OCC(O)CN1CCN(c2ccccc2)CC1` (racemic) [Dropropizine (R,S)]: the normalised cell viability came to 0.964 ± 0.051 (treatment time: 3 days) and 1.01 ± 0.057 (treatment time: 6 days).

Take `C=C[C@H]1CN2CC[C@H]1C[C@@H]2[C@@H](O)c1ccnc2ccc(OC)cc12` [Quinidine hydrochloride monohydrate]: the normalised cell viability came to 0.997 ± 0.0082 (treatment time: 3 days) and 0.876 ± 0.16 (treatment time: 6 days).
